Experimental findings from PubChem BioAssay AID485358 (National Center for Advancing Translational Sciences (NCATS), 2010) are described below.

The whole screen tested about 340,000 compounds, of which about 1,800 (0.53%) were called active. This is one part of a sample in which actives are shown more often than they occur. Values without a mark were called inactive.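 Rule for the calls: active = activation over 3 SD above normal in the single-dose calcium agonist read (cut at about 30% in these data); inactive = the rest.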

Sequence of D(2) dopamine receptor (Homo sapiens) (P14416 whole entry, looked up): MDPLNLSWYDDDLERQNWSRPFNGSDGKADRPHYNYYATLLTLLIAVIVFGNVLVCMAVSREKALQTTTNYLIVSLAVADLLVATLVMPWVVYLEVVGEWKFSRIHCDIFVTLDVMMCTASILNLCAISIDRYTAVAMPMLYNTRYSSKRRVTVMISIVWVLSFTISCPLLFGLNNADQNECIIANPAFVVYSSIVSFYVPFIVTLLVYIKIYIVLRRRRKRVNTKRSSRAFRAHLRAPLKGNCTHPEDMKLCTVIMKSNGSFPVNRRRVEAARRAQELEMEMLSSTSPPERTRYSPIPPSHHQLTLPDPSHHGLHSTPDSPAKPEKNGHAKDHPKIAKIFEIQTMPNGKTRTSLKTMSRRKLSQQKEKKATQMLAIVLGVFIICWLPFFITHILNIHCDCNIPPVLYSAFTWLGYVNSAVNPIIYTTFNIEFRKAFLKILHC

The experiment has as its target D(2) dopamine receptor (Homo sapiens) (UniProt P14416). Kind of experiment: HTS Assay for Allosteric Agonists of the Human D2 Dopamine Receptor: Primary Screen for Agonists. Note: 0% is about no effect. The conditions noted are these: HEK293 T-REx D2 cells, calcium flux agonist mode; at 2 µM; stronger effect = higher value. In a few lines: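 In this primary screen, compounds producing a positive calcium signal within 180 s of addition to tetracycline-induced, force-coupled HEK293 Trex D2 cells are flagged; cells are dye-loaded with a no-wash calcium kit beforehand.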
In general terms: A change in cytosolic calcium serves as a functional read-out for many receptors and channels.
With `CS(=O)(=O)N1CCN(CC(=O)NC2CCCC2)CC1`, the activation was -0.0909%.

Turning to `O=C(CCCNS(=O)(=O)c1cccc2nsnc12)NCCN1CCN(c2ccccc2F)CC1`, the activation is 24.7%.

In the case of `COc1ccc(NC(=O)NC(C)c2c(-n3cccc3)sc(C)c2C)cc1OC` (stereo unspecified), the activation is 0.829%.

With `O=C(CCC1CCCN(C(=O)Cc2ccc(F)cc2)C1)N1CCN(c2ccccn2)CC1` (stereo unspecified), the activation is 0.424%.

With `CCn1c(=O)c(=O)n(CC)c2cc(N3CCCCC3)c(NC(=O)c3ccc(Cl)cc3)cc21`, the activation was -0.0698%.

Turning to `Cc1ccccc1CNC(=O)C(=O)NCC(c1cccs1)S(=O)(=O)c1cccs1` (stereo unspecified), the activation is 0.367%.

Regarding `COc1ccccc1CN1CCC(CNC(=O)c2cnn(-c3ccccc3Cl)c2C2CCN(C(=O)OC(C)(C)C)CC2)CC1`, the activation was 3.36%.

Consider `CCc1ccc(Sc2cc(C(=O)NCCCOC(C)C)c3ccccc3n2)cc1`, for which the activation was 0.0547%.

Consider `COc1ccc(CNC(=O)C(C)NCc2ccccc2Cl)cc1` (stereo unspecified), for which the activation was -0.182%.

As to `O=C(NCc1ccc(F)cc1)c1ccc(Cn2c(SCc3ccc(F)cc3)nc3cccnc32)cc1`, the activation was 1.06%.

Take `CC(C)c1ccc(OCC(O)CN2CCN(c3ccccn3)CC2)cc1` (stereo unspecified): the activation was 66.2% (active).

In the case of `Cc1ccc(C)c(N2CCN(Cc3nnc(-c4ccccc4)o3)CC2)c1`, the activation is 0.463%.

`O=C(NCCc1ccc(Cl)cc1)c1ccc2c(c1)N(Cc1ccc(F)cc1)C(=O)CS2`: the activation is -0.585%.

As to `CCN(CC)c1ccc2oc(=O)c(C)nc2c1`, the activation was 33.2% (active).

`O=C(NCC(c1ccco1)S(=O)(=O)c1cccs1)c1ccc(F)cc1` (stereo unspecified): the activation is 0.728%.

Regarding `O=C(Cn1cc(SCc2ccccc2)c2ccccc21)N1CCCCC1`, the activation was 0.397%.

Take `CC(C(=O)N(C)CC(=O)Nc1ccccc1C(F)(F)F)N1C(=O)c2ccccc2C1=O` (stereo unspecified): the activation is -0.167%.

For the compound `COc1cccc(NC(=O)N2CCN(C(=O)c3nsc4ccccc34)CC2)c1`, the activation was -0.159%.

Regarding `Cc1cc(C)cc(NC(=O)COc2coc(CN3CCN(c4ccccc4)CC3)cc2=O)c1`, the activation was 5.66%.

On to `Cc1ccc2[nH]c(=O)c(CN3CCCCC3)c(-c3ccccc3)c2c1`, for which the activation is 16.6%.

In the case of `COc1cccc(NC(=O)N(Cc2cn(C)c3ccccc23)C2CCCCCC2)c1`, the activation is 0.628%.

On to `O=C(/C=C/c1ccccc1)N1CCN(Cc2cc(=O)n3nc(-c4ccccc4F)sc3n2)CC1`, for which the activation is 0.305%.

For `COc1cccc(OCc2cc(C(=O)N3CCN(C(=O)c4ccco4)CC3)no2)c1`, the activation is -0.444%.

Consider `CC(C)(C)C(=O)OCc1nc(-c2ccc(O)c(O)c2)cs1`, for which the activation is 73.8% (active).

Regarding `CCN(C(=O)Cn1c(=O)nc(-c2ccccc2)c2cc(Cl)ccc21)c1cccc(C)c1`, the activation is 6.7%.

Turning to `CCc1ccccc1NC(=O)c1ccc(F)c(S(=O)(=O)NC2CCCCCC2)c1`, the activation is 0.52%.

`CCOC(=O)c1c(C)[nH]c(CCC(=O)Nc2ccc(OC)c(OC)c2)c1C`: the activation was -0.832%.

Turning to `C=CCc1ccccc1OCC(O)CN1CCN(CCO)CC1` (stereo unspecified), the activation was -1.83%.

On to `CC(C(=O)O)N1C(=O)c2cccc3cccc1c23` (stereo unspecified), for which the activation is 0.197%.

`CCC(=O)Nc1ccc2c(c1)nc(CCN1CCN(c3ccccn3)CC1)n2C`: the activation was 78.2% (active).

`COc1ccc(OC)c(-c2noc(N3CCN(c4cc(Cl)ccc4C)CC3)n2)c1`: the activation is 0.838%.

For the compound `COc1ccc(CCNC(=O)C(=O)NCC(c2ccco2)S(=O)(=O)c2cccs2)cc1OC` (stereo unspecified), the activation was 0.136%.

With `N#C/C=C/N1CCN(Cc2ccc3c(c2)OCO3)CC1`, the activation is 0.771%.

`CC1=CC2=NC(=O)/C(=C/c3coc4ccccc4c3=O)C(=N)N2O1`: the activation was 49.9% (active).

In the case of `COc1cccc(OC)c1C(=O)N1CCN(Cc2cccnc2)CC1`, the activation was 1.08%.

For the compound `CC(C)CCN1CCN(Cc2cn[nH]c2C2CCCCC2)CC1CCO` (stereo unspecified), the activation was 71.9% (active).

Take `COc1cc(OC)c(NC(=O)c2cc(S(=O)(=O)N3CCCC3)cn2C)cc1Cl`: the activation was 2.37%.

As to `CCn1cc(C(=O)N2CCN(c3cc(Cl)ccc3C)CC2)c(=O)c2cc(S(=O)(=O)N3CCCC3)ccc21`, the activation was 0.428%.

With `CCC(CC)NC(=O)/C=C/c1cccc([N+](=O)[O-])c1`, the activation is 55.2% (active).

Regarding `CN(C)c1ccc(/C=C2\NC(=S)N(Cc3ccccc3)C2=O)cc1`, the activation was 45.9% (active).

On to `CCCCC(=O)NNC(=S)NC(=O)C(c1ccccc1)c1ccccc1`, for which the activation is 52.5% (active).

For the compound `Cc1ccc(CSc2nc3ccsc3c(=O)n2CCC(C)C)cc1`, the activation was 0.237%.

As to `O=C(CC(c1ccccc1)c1ccccc1)NCC(O)c1ccc([N+](=O)[O-])cc1` (stereo unspecified), the activation is -0.594%.

Turning to `CCOc1ccc(C(=O)N2CCN(CCc3ccccn3)CC2)cc1`, the activation is 0.162%.

As for `CCN(CC)S(=O)(=O)c1ccc2c(c1)N(CC(=O)NCc1ccccc1)C(=O)CS2`, the activation was -0.489%.

For `O=C(c1ccco1)N1CCN(C(=S)Nc2cc(F)cc(F)c2)CC1`, the activation was 0.216%.

In the case of `CC(Sc1oc(-c2ccco2)nc1S(=O)(=O)c1ccc(Br)cc1)c1ccccc1` (stereo unspecified), the activation is 0.011%.

Take `O=C(/C=C(O)/C=C/c1ccc(O)cc1)/C=C/c1ccc(O)cc1`: the activation was 57.4% (active).

Turning to `CCn1cc(C(=O)NCc2ccc3c(c2)OCO3)c2cc(OC)c(OC)cc2c1=O`, the activation is -0.995%.

Consider `COc1cc(OC)c(OC)cc1/C=C/c1nc2ccccc2c(=O)n1-c1ccc(Br)c(C)c1`, for which the activation is 1.46%.

With `CCC(C)NC(=O)CCCc1ccccc1` (stereo unspecified), the activation was 1.02%.

As to `COc1ccc(CNC(=O)CCc2c(C)nn(-c3ccc(N4CCCC4)nn3)c2C)cc1`, the activation was -0.779%.

For `CCN1CCCC1CNC(=O)c1cc2c(=O)n(C)c3ccccc3c2n1C` (stereo unspecified), the activation was 1.59%.

For the compound `CCOCCCn1c(SCC(=O)Nc2ccc(CC)cc2)nc2ccccc2c1=O`, the activation was 0.545%.

Take `CCOc1cc(C2c3c(-c4ccc(Br)cc4)n[nH]c3C(=O)N2c2ccc(Cl)cc2)ccc1O` (stereo unspecified): the activation was 0.413%.

On to `c1cnc(N2CCN(c3ccc4ccccc4n3)CC2)nc1`, for which the activation is 0.566%.
